The whole screen tested about 360,000 compounds, of which about 1,700 (0.47%) were called active. Not shown: some 2% with an inconclusive outcome. Many of the other results were omitted from the sample, so actives are more common in it than they were. A number with no mark means an inactive call. The call rests on the fitted dose curve; in most records, active means well fitted inhibition curve with a large enough effect; inconclusive means small, poorly fitted or top-dose-only effect; inactive means no such curve, though single readings can be large or run the other way.
On the % scale 0 is the no-effect control and ±100 the full control effect; potency means the concentration at half of the fitted maximal effect.

The assay deals with Bifunctional 3'-5' exonuclease/ATP-dependent helicase WRN (Homo sapiens) (UniProt Q14191). As to the kind of experiment: qHTS for Inhibitors of WRN Helicase. Further: nearly all actives have a fitted effect of over 55% in size. Particulars: WRN helicase unwinding, fluorescent forked duplex, kinetic; series mostly up to 114 µM; activity change, negative = inhibition: at the top concentration. Put shortly: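 Screening of the MLSMR collection measured strand separation of a quenched forked DNA duplex (100 nM) by 20 nM WRN with 2 mM ATP, all final. Compounds were preincubated with enzyme 15 min at room temperature.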
Bifunctional 3'-5' exonuclease/ATP-dependent helicase WRN (Homo sapiens), sequence (Q14191 whole entry, looked up): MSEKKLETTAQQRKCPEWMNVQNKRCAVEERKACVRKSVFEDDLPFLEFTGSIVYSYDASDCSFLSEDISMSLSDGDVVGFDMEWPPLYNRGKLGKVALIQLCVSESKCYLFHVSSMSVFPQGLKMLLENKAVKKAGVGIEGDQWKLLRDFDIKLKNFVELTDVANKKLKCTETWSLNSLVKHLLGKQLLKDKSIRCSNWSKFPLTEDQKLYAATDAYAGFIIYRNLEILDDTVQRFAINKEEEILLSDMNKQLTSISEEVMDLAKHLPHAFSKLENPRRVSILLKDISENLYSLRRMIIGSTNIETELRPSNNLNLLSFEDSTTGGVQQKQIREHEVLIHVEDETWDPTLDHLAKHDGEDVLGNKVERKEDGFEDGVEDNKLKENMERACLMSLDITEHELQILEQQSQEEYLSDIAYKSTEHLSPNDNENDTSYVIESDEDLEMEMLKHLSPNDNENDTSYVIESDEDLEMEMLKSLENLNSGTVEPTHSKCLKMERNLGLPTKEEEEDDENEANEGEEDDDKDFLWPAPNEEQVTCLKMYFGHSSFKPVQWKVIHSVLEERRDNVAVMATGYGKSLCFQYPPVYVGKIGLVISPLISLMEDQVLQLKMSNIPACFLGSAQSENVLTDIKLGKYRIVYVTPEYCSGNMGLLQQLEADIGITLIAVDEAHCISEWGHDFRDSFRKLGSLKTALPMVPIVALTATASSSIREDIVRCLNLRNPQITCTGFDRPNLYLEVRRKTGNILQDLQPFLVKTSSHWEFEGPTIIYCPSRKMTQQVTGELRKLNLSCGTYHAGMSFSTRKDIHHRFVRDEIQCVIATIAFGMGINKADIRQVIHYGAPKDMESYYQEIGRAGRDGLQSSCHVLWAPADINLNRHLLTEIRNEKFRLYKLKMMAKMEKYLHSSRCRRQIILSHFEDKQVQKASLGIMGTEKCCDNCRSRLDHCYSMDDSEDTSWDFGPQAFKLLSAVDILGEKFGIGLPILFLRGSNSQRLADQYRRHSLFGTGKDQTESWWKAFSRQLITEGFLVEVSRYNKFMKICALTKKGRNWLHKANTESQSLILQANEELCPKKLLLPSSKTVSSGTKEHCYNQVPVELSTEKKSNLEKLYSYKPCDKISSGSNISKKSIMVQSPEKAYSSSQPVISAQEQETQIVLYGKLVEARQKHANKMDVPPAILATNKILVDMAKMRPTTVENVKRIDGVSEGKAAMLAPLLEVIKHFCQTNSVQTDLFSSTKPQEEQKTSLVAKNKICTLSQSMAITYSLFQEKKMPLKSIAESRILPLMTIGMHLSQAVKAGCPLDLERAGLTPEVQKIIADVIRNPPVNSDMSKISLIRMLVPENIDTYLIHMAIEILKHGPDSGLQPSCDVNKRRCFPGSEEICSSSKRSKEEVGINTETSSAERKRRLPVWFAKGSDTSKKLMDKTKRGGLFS
(In general: In qHTS, concentration-response curves come from the screen itself.)
As to `COc1cc(/C=C/C(=O)OCC(=O)NC(=O)NCc2ccccc2)ccc1OCC#N`, the “activity change, negative = inhibition” value is -4.86%.
Same read-out and setting: next, `COc1ccc(NC(=O)C(c2ccncc2)n2c(=O)c(-c3cc4ccccc4[nH]3)nc3ccccc32)cc1` (stereo not drawn): -9.68%.
Turning to `Cc1cc(C(=O)OC(C)C(=O)Nc2cccc(S(=O)(=O)N3CCOCC3)c2)c(C)o1` (stereo not drawn), the “activity change, negative = inhibition” value was -4.49%.
The same measure, in the same setting: next, `O=C(C1CCN(CC2CCCCC2)CC1)N1CCCC1`: -7.19%; `CC(=O)Nc1ccc(Nc2c([N+](=O)[O-])cc(S(C)(=O)=O)cc2[N+](=O)[O-])cc1`: -3.38%.
As to `CCCCCCCNc1nc(Cl)nc(NCCO)n1`, the “activity change, negative = inhibition” value is 10.9%.
Take `C#CCOCCOCCOCCNc1nc(N2CCOCC2)nc(N2CCN(C(=O)[C@H](Cc3ccc(O)cc3)n3cc(CCO)nn3)CC2)n1`: the “activity change, negative = inhibition” value is 2.23%.
On to `O=C(c1cccnc1)N(Cc1ccccc1)C(=O)c1cccnc1`, for which the “activity change, negative = inhibition” value was 2.38%.
For the compound `COC(=O)[C@@]1(Cc2ccc(OC)cc2)[C@H]2c3cc(C(=O)N4CCCC4)n(Cc4ccc(OC(F)(F)F)cc4)c3C[C@H]2CN1C(=O)c1ccccc1`, the “activity change, negative = inhibition” value is -10.4%.
For the compound `COC(=O)C[C@H]1C=C[C@H](NC(=O)c2ccc(F)cc2)[C@@H](CO)O1`, the “activity change, negative = inhibition” value is -3.28%.
For the compound `O=C(c1ncn2c1c(=O)[nH]c1ccccc12)N1CCc2ccccc2C1`, the “activity change, negative = inhibition” value is 2.79%.
Still for that read-out and setting: the same measure for `O=C(CC1SC(N2CCOCC2)=NC1=O)Nc1ccccc1F` (stereo not drawn): 6.19%; for `COc1ccccc1NS(=O)(=O)c1ccc(C(=O)N2CCN(c3ccccc3O)CC2)cc1`: 1.94%; for `O=C(CN1C(=O)c2cccc3cccc1c23)Nc1ccccc1`: -0.0297% [at 11.6 µM].
On the same count and under the same terms, the same measure for `Cc1ccc(C(=O)NNC(=O)OC(C)(C)C)c(Cl)c1`: -1.09%.
For the compound `C#CCOCCOCCOCCNc1nc(N2CCN(C(=O)[C@H](CCC(=O)O)n3cc(C(N)CO)nn3)CC2)nc(N2CCN(C(=O)[C@H](Cc3ccc(O)cc3)n3cc(C(N)[C@H](C)CC)nn3)CC2)n1` (stereo partly drawn), the “activity change, negative = inhibition” value was 9.57%.
Regarding `CCCCN(CC)CCNC(=O)c1[nH]c(C)c(C(C)=O)c1C`, the “activity change, negative = inhibition” value is -4.24%.
For `Cc1cc(Cl)ccc1C(=O)C1CCCN(C(=O)c2nonc2C)C1` (stereo not drawn), the “activity change, negative = inhibition” value is -10.6%.
`CCOC(=O)N1CCC(N2Cc3cccc(C(=O)Nc4ccc(S(=O)(=O)N(CC)CC)cc4)c3C2=O)CC1`: the “activity change, negative = inhibition” value is -22.4%.
Regarding `COC(=O)c1ccc(COc2ccc(/C=C/C(=O)c3ccc(OC)c(CSCC(=O)O)c3)cc2OC)cc1`, the Potency was 44.7 µM (active).
As to `COc1ccc(/C=C2/C(=O)N(c3ccccc3)N=C2C)c(OC)c1`, the activity change, negative = inhibition is -30.6% [at 11.6 µM].
On the same count and under the same terms, next, `O=C(NCc1ccncc1)C(=O)NCC1OCCN1S(=O)(=O)c1ccc(Br)cc1` (stereo not drawn): -13.3%; `CCCNC(=O)C1(C)CCCN(Cc2cccc(C(F)(F)F)c2)C1` (stereo not drawn): 1.01%.
For the compound `O=C1C=CC(=O)N1c1ccc(N2CCCCC2)cc1`, the Potency is 39.8 µM (active).
As to `O=C1CSC(=S)N1/N=C/c1ccc(O)c([N+](=O)[O-])c1`, the Potency is 79.4 µM (active).
As for `COc1ccc(Br)cc1/C=N/Nc1ccc(S(=O)(=O)Nc2ccccc2C(=O)O)cc1[N+](=O)[O-]`, the Potency was 39.8 µM (active).
As for `C#CCOCCOCCOCCNc1nc(N2CCN(C(=O)C(Cc3ccc(O)cc3)n3cc(C(N)CC(C)C)nn3)CC2)nc(N2CCN(C(=O)C(Cc3ccc(O)cc3)n3cc(C(N)C(C)CC)nn3)CC2)n1` (stereo not drawn), the “activity change, negative = inhibition” value was -5.12%.
Still for that read-out and setting: next, `CCC(=O)Nc1c(C)n[nH]c1C`: -26.6%.
Still for that read-out and setting: the same measure for `Cc1c(CCC(=O)O)c(=O)oc2c(C)c(OCc3ccccc3Cl)ccc12`: -22.9% [at 11.6 µM]; for `O=C(c1ccccc1)c1ccc(OC(=O)N2CCCC2)cc1`: 1.88%.
Take `N#Cc1c(N2CCCCC2)nc(N)c2c(N)nc(SCC(=O)O)cc12`: the Potency is 50.1 µM (active).
As to `CC(=O)CSc1nc(CCc2ccccc2)c(C#N)c(=O)[nH]1`, the activity change, negative = inhibition is -3.59% [at 57.1 µM].
The same measure, in the same setting: the same measure for `CCOc1ccc(OCC)c(NC(=O)CCS(=O)(=O)c2ccc(C)cc2)c1`: -5.18%.
Same read-out and setting: next, `CO/N=C/c1ccc(N2CCN(C(=O)c3cccc(Cl)c3)CC2)c([N+](=O)[O-])c1`: -2.66%; `COC(=O)[C@@]12C[C@@H](CC(=O)NCCCCc3ccccc3)C(=O)N(Cc3ccccc3)C1=CCC(C)(C)C2`: -4.01%.
Still for that read-out and setting: the same measure for `CN(C)c1nc(NN)nc(Nc2ccc(F)cc2)n1`: -7.55%; for `CCOC(=O)N1CCN(C(=O)COC(=O)c2cccc(S(C)(=O)=O)c2)CC1`: -2.83%; for `O=C(CCS(=O)(=O)c1ccc(Br)cc1)NCCc1ccc(Cl)cc1`: -8.96% [at 11.6 µM].
Regarding `O=C(COc1ccccc1Cl)Nn1cnnc1`, the “activity change, negative = inhibition” value is 1.03%.
Same read-out and setting: the same measure for `CCCCN(C(=O)C(CCSC)N1C(=O)c2ccccc2C1=O)c1c(N)n(CCC)c(=O)[nH]c1=O` (stereo not drawn): 5.06%; for `COc1ccc(C(CNC(=O)COc2ccc([N+](=O)[O-])cc2)N2CCCCC2)cc1` (stereo not drawn): -1.35%; for `O=C(Nc1ccc(S(=O)(=O)N2CCOCC2)cc1)C1CCN(S(=O)(=O)c2ccc(Cl)cc2)CC1`: -7.36%.
On the same count and under the same terms, the same measure for `CCOc1cnc(C(=O)NNC(=O)c2ccccc2Br)o1`: -11.3%.
Consider `N#C/C(=C\C1=C(N2CCOCC2)C(=C\c2ccccc2)/CC1)C(=O)Nc1ccccc1F`, for which the Potency was 15 µM (active).
In the case of `c1ccc(CSc2nnc(-c3ccco3)c(-c3ccco3)n2)cc1`, the Potency is 28.2 µM (active).
As for `COc1cc(/C=C2/SC(=S)N(Cc3ccccc3)C2=O)cc(OC)c1O`, the Potency is 10 µM (active).
`CN1C=CC=C/C1=C1\SC(=S)N(Cc2ccccc2)C1=O`: the “activity change, negative = inhibition” value was -16.5%.
Still for that read-out and setting: next, `Cc1nnc(-c2ccc(Oc3ccc(C)c(C)c3)c([N+](=O)[O-])c2)o1`: 6.78%; `CC(C(=O)NC1CCS(=O)(=O)C1)N1C(=O)/C(=C/c2ccc(Cl)cc2)SC1=S` (stereo not drawn): -8.03%.
For the compound `O=C(NCc1nnc(SCC(=O)N2CCCc3ccccc32)o1)c1ccccc1F`, the “activity change, negative = inhibition” value was -16.5%.
Still for that read-out and setting: next, `O=C1CC2(CCCCC2)Oc2ccc(OCC(=O)N3CCOCC3)cc21`: -7.15%.
`Cn1sc(=O)c2cc(S(=O)(=O)NC3CC3)ccc21`: the Potency was 44.7 µM (active).
Take `CCCCCc1c(-c2ccc(OC)c(OC)c2)ncn1CCc1ccccc1OC`: the “activity change, negative = inhibition” value is -2.28%.
In the case of `C=C(C)C(=O)Nc1cccc(C2=NOC3(C2)C[C@H](C(N)=O)N(C(=O)C(c2ccccc2)c2ccccc2)C3)c1` (stereo partly drawn), the Potency was 50.1 µM (active).
With `COc1ccc2c(c1)C(=C(C#N)C#N)C(=O)N2CCc1ccccc1`, the Potency is 50.1 µM (active).
On to `COc1cccc2c1C(=O)c1c(O)c3c(c(O)c1C2=O)CC(O)(C(C)=NNC(=O)c1ccc(Cl)c(Cl)c1)CC3OC1CC(N)C(O)C(C)O1` (stereo not drawn), for which the Potency was 31.6 µM (active).
As to `C=C1C(=O)OC2C1CCC(C)=CCCC1(C)OC21` (stereo not drawn), the “activity change, negative = inhibition” value is -21.4%.
`CCC1(c2ccccc2)NC(=O)N(CC(=O)c2ccc3c(c2)OCO3)C1=O` (stereo not drawn): the “activity change, negative = inhibition” value was -8.83%.
For `COc1ccc(CCNC2=C(Cl)C(=O)N(Cc3ccccc3)C2=O)cc1OC`, the “activity change, negative = inhibition” value is -14.6%.
Still for that read-out and setting: next, `O=C(NC1CCCCC1)C(c1cc2ccccc2o1)n1c(=O)c(-c2ccco2)nc2ccccc21` (stereo not drawn): -13.1%.
On to `O=C(c1cccnc1)N(c1cc2sc(=O)oc2c2ccccc12)S(=O)(=O)c1ccccc1`, for which the Potency was 20 µM (active).
On to `CCCCC(NS(=O)(=O)c1ccc(C)cc1)C(=O)Oc1ccc2c3c(c(=O)oc2c1)CCC3` (stereo not drawn), for which the “activity change, negative = inhibition” value is 3.21%.
`CN1CCN(C(=O)c2ccc(-c3cc4nc(NCc5cccnc5)n(C)c(=O)c4s3)cc2)CC1`: the “activity change, negative = inhibition” value is 8.93%.
Same read-out and setting: the same measure for `O=C(NNc1c2ccccc2nc2ccccc12)c1cc2ccccc2cc1O`: -16.5% [at 57.1 µM]; for `COc1ccc(C(O)c2nc(-c3ccc(OC)nc3)cs2)cc1` (stereo not drawn): -0.589%; for `Cc1c(NC(=O)COC(=O)/C=C/c2cccc(F)c2)c(=O)n(-c2ccccc2)n1C`: 1.25%.
On to `Cn1ccc(=Nc2ccc(NC(=O)c3ccc(N=c4ccn(C)c5ccc([N+](=O)[O-])cc45)cc3)cc2)cc1`, for which the Potency was 39.8 µM (active).
As to `COc1ccc(Br)c(Cn2c(C)c(C(=O)NCc3cccs3)sc2=O)c1`, the “activity change, negative = inhibition” value is 1.69% [at 57.1 µM].
Take `O=C1Nc2ccc(Br)cc2/C1=N/N=C/C1=C(N2CCOCC2)C(=C\c2ccccc2)/CC1`: the “activity change, negative = inhibition” value was -6.34%.
`Cc1cccc(C)c1Nc1nnc(SCC(=O)NCCCN2CCCC2=O)s1`: the “activity change, negative = inhibition” value was -7.98%.
Consider `CCCCN(C=O)c1c(CC)nc2c(OCc3ccccc3C(=O)OC)cccn12`, for which the “activity change, negative = inhibition” value is 3.67% [at 57.1 µM].
With `Cc1cc(C)c(S(=O)(=O)c2ccccc2)c(OC(=O)c2c(F)cccc2Cl)n1`, the “activity change, negative = inhibition” value is -13.3%.
In the case of `COc1cccc(/C=N/NC(=O)C(=O)N2CCCC2)c1`, the “activity change, negative = inhibition” value was -4.37%.
As to `C/C=C\C=C\C(=O)N1CC2(CC(c3cccc(NC(=O)/C(C)=C\C)c3)=NO2)C[C@H]1C(N)=O` (stereo partly drawn), the “activity change, negative = inhibition” value is -13.3% [at 11.6 µM].
Regarding `COc1ccc(Cl)cc1NC(=O)CCS(=O)(=O)c1ccc(Br)cc1`, the Potency was 44.7 µM (active).
Take `C#CCOCCOCCOCCNc1nc(N2CCN(C(=O)C([C@@H](C)CC)n3cc(C(N)COC(=O)C(F)(F)F)nn3)CC2)nc(N2CCN(C(=O)[C@H](CCCCN)n3cc(C(N)CC(C)C)nn3)CC2)n1` (stereo partly drawn): the “activity change, negative = inhibition” value is 5.35%.
On the same count and under the same terms, next, `Cc1cc(C)c2c(=O)[nH]c(SCC(=O)Nc3ccc(Br)cc3)nc2n1`: -11.3%; `C#CCOCCOCCOCCNc1nc(N2CCN(C(=O)[C@H](CO)n3cc([C@@H](N)C(C)C)nn3)CC2)nc(N2CCN(C(=O)[C@H](CCC(=O)O)n3cc([C@@H](N)[C@H](C)CC)nn3)CC2)n1`: -2.38%.
The same measure, in the same setting: next, `CCc1cc(C(c2ccccc2OC)N2CCOCC2)c(NC(=O)c2ccccc2)s1` (stereo not drawn): -6.56%; `Cc1ccccc1NC(=O)Cn1c(=O)n(CC2CCCO2)c(=O)c2ccccc21` (stereo not drawn): 1.69%.
`O=C1C2C3C=CC(C4CC34)C2C(=O)N1/N=C/c1ccc(-c2ccccc2[N+](=O)[O-])o1` (stereo not drawn): the “activity change, negative = inhibition” value was -4.13%.
As for `CC(=O)Nc1ccc(Nc2c3ccccc3nc3ccccc23)cc1`, the Potency was 25.1 µM (active).
As for `COC(=O)c1ccc(NCc2cc(O)ccc2O)cc1`, the Potency is 79.4 µM (active).
In the case of `C=CCN(N=Nc1cccc([N+](=O)[O-])c1)c1cccc([N+](=O)[O-])c1`, the “activity change, negative = inhibition” value was -5.96%.
Same read-out and setting: next, `CCN(CC)CC(=O)Nc1sc2c(c1C(=O)c1ccccc1C)CCC2`: -17.1%.
As for `COc1cc(/C=N/NC(=O)c2cccnc2)ccc1OC(=O)c1cccc(Br)c1`, the “activity change, negative = inhibition” value was -19.9%.
Still for that read-out and setting: the same measure for `O=C(CSC(=S)N1CCCCC1)c1c(F)cccc1F`: 8.5%.
On the same count and under the same terms, the same measure for `CCCCn1c(SCc2ncc(-c3ccccc3)o2)nc2cc(S(N)(=O)=O)ccc21`: -6.83%.
Regarding `Cc1cccc(C(=O)NNC(=O)CSc2nnc(C(C)C)n2C)c1`, the “activity change, negative = inhibition” value was -22%.
The same measure, in the same setting: the same measure for `N#Cc1ccc(-c2nc3c(Cl)cc(C(F)(F)F)cn3c2Cc2ccccc2C(F)(F)F)cc1`: 0.352%; for `COC(=O)CN1C(=O)N/C(=C/c2ccc(OC)c(C)c2OC)C1=O`: -4.64%; for `FC(F)(F)c1cccc(-c2nc3ccccc3n2C(c2ccccc2)c2nc3ccccc3[nH]2)c1` (stereo not drawn): -2.09%.
On to `COC(=O)[C@@]12C[C@@H](CC(=O)NCCCCc3ccccc3)C(=O)N(CCc3ccc(OC)c(OC)c3)C1=CCC(C)(C)C2`, for which the “activity change, negative = inhibition” value was -4.17%.

These data come from PubChem BioAssay AID651768 (National Center for Advancing Translational Sciences (NCATS), 2012).
